Source: PubChem BioAssay
The full list was thinned out, with hits kept by preference.
IL-1B inflam inh: inflammasome signaling inhibition, IL-1 beta readout; THP-1 LPS/ATP IL-1B secretion, AlphaLISA, 16 h; stronger effect = lower value; activity change, % at 57.5 µM; 360,000 compounds, 4.7% hits; in the data active = activity change below about -50%; inconclusive = mostly about -30% to -49%
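THP-1 cells pretreated 1 hr with compounds (up to 57.5 uM final), then stimulated with LPS (250 ng/mL final) plus ATP (1.25 mM final); secreted IL-1B measured by AlphaLISA after 16 hr, decreased signal indicating inhibition.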
TDP1 cell CPT: growth inhibition of DT40 Tdp1-/-;hTDP1 cells with camptothecin (screen for TDP1 inhibitors); chicken DT40 Tdp1-/-;hTDP1 cells + 20 nM CPT, ATP luminescence, 48 h; Potency, µM (titrated, usually from 46.2 µM), for inactives: at the highest dose activity change, negative = growth inhibition, most hits filed as inhibitors; 420,000 compounds, 12% hits; AID 686979; note: potency is the fitted concentration of half-maximal effect; nearly all actives have a fitted effect of over 55% in size
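Chicken DT40 Tdp1-/- cells complemented with human TDP1, 400 cells/well, exposed to compounds plus 20 nM camptothecin for at least 48 h at 37 C; viability read as ATP content by CellTiter-Glo luminescence.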
HT1080-NT tox: kills 2HG-producing HT-1080-NT fibrosarcoma cells; Potency, µM (top dose mostly 46.1 µM), for inactives: top-dose activity, negative = less viability, actives largely listed as cytotoxic; 360,000 compounds, 1.6% hits; AID 686970; HT-1080-NT fibrosarcoma viability, CellTiter-Glo ATP luminescence, 48 h;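 note: NT is the 2HG producing partner of a matched IDH1 knockdown line; potency is the fitted concentration of half-maximal effect; 0% = DMSO-treated cells and -100% = media-only wells without cells; nearly all actives have a fitted effect of over 55% in size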
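HT-1080-NT fibrosarcoma cells (2HG-overproducing), 750 cells/well in RPMI with 5% FBS, dosed after 2 h and incubated 48 h at 37C. CellTiter-Glo luminescence normalized to DMSO and no-cell wells; concentration-response curves fitted and classed.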
HT1080 IDH1KD tx: kills HT-1080 cells with IDH1 knockdown; HT-1080 IDH1 knockdown viability, ATP luminescence, 48 h; Potency, µM (top dose mostly 46.1 µM), without a hit: at the highest dose activity, negative = toxicity, most hits filed as cytotoxic; 360,000 compounds, 2% hits; AID 686971;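 note: potency is the fitted concentration of half-maximal effect; 0% = DMSO wells and -100% = cell-free medium wells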
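% activity derives from luminescence (CellTiter-Glo), normalised to DMSO and no-cell wells. HT-1080-IDH1KD cells, 750/well, had 48 h compound exposure at 37 °C.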
12-LOX inh: inhibitors of human 12S-lipoxygenase ALOX12. P18054. purified 12hLO, xylenol orange hydroperoxide absorbance. Potency, µM (highest dose often 108 µM), for the others: top-dose activity change, negative = inhibition, hits mostly inhibitors. 580,000 compounds, 1.1% hits. AID 1671190; note: potency is the fitted concentration of half-maximal effect
Target sequence (P18054 whole entry, looked up): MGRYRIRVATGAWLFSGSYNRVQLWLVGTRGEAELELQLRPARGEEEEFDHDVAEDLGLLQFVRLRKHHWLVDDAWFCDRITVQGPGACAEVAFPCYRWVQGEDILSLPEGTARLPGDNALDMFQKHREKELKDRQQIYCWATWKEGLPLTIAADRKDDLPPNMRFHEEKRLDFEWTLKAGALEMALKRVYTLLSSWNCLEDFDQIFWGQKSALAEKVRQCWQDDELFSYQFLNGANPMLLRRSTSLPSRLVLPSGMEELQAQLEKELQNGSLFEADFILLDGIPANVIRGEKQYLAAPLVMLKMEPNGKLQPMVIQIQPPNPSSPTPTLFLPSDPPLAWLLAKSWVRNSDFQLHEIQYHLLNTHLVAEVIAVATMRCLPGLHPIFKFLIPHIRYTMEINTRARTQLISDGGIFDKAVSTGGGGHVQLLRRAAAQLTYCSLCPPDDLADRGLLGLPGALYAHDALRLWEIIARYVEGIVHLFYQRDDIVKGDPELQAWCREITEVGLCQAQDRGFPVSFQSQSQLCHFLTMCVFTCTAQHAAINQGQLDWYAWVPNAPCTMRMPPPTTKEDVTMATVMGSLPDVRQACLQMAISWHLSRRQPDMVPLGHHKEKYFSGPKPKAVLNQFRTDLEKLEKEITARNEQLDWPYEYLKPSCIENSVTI
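Purified human 12hLO (150 nM final) in 25 mM Hepes, 0.01% Triton X-100, pH 7.0 was preincubated 15 min at room temperature with compound. Then 40 uM arachidonic acid was added, 30 min. Hydroperoxide was read by Fe-XO absorbance ratio 573/405 nm.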
TDP1 cell noCPT: qHTS for Inhibitors of human tyrosyl-DNA phosphodiesterase 1 (TDP1): qHTS in cells in absence of CPT | DT40 Tdp1-/- hTDP1 cells, no CPT, ATP luminescence, 48 h | Potency, µM (highest dose often 46.2 µM), inactives show at the top dose activity change, negative = growth inhibition, usual class: inhibitors | 420,000 compounds, 15% hits; note: potency is the fitted concentration of half-maximal effect; nearly all actives have a fitted effect of over 55% in size
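Compound effects on proliferation are scored in DT40 Tdp1-/-;hTDP1 cells in the absence of CPT. ATP levels (CellTiter-Glo luminescence) are recorded after a ≥48 hr, 37 °C incubation.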
* = called active by the depositor; ? = inconclusive; . = no result shown; [ ] = dose if it differs, or a comment. Unless noted, calls come from the whole dose curve; as a rule, active = well fitted curve in the direction sought with a large enough effect; inconclusive = small, poorly fitted or top-dose-only effect, or another doubt; inactive = no such curve, though single readings can be large; an effect the other way counts as inactive or inconclusive. Unless noted, % is set by controls: 0 for no effect and ±100 for the full control effect.

SMILES	IL-1B inflam inh	TDP1 cell CPT	HT1080-NT tox	HT1080 IDH1KD tx	12-LOX inh	TDP1 cell noCPT
CC(C)N1CCN(Cc2cc3ccccc3[nH]2)CC1CCO (configuration not stated)	-9	14%	0%	7%	-23%	-7%
CCOC(CNCc1cc(C)c2[nH]c3ccccc3c2c1C)OCC	-96*	16µM*	-3%	?	-22%	12µM*
CCOc1ccc(-c2cc(NC(=O)c3ccccc3)c(C(=O)OC)s2)cc1	.	?	.	.	-4%	12µM*
CC(C)[C@H](NC(=O)[C@@H]1Cc2c([nH]c3ccccc23)C2c3ccccc3C(=O)N21)C(=O)NCC1CCCO1 (some centres not stated)	-7	?	0%	-8%	-18%	?
O=C(Nc1cccc(C(=O)OCc2cc(=O)n3nc(C4CC4)sc3n2)c1)c1cccc(Cl)c1	.	12µM*	.	.	-21%	16µM*
CC1CCC2(CC1)NC(=O)N(CC(=O)Nc1ccc(C(C)C)cc1)C2=O (configuration not stated)	.	.	.	.	-3%	.
O=C(CCC[C@@H]1[C@H]2CCCN3CCC[C@@H](CN1C(=O)c1cccnc1)[C@@H]23)N1CCCCC1	.	.	.	.	7%	.
Cc1c(Cl)cccc1NC(=O)CCn1c(=O)c2cccn2c2ccccc21	.	?	.	.	-19%	16µM*
Cc1ccc(NC(=O)CSc2nnc(-c3n[nH]c4ccccc34)n2-c2ccccc2)c(C)c1	-51*	15µM*	-25%	?	-15%	?
NNc1nnc2c3cc(F)ccc3n(Cc3ccccc3)c2n1	-10	?	?	?	0%	18µM*
COc1cc(NC(=O)Nc2cccc(Cl)c2)c(OC)cc1NC(=O)CN1CCCCC1	-29	16µM*	?	21µM*	6%	?
O=C(/C=C/c1ccc(O)c([N+](=O)[O-])c1)c1ccc2ccccc2c1	-20	18µM*	-14%	?	-12%	23µM*
O=C(/C=C/c1ccccc1Cl)c1ccccc(=O)c1O	-97*	2.9µM*	12µM*	12µM*	?	4.1µM*
COc1cc(-c2nnc(SCCOc3ccccc3)o2)cc(OC)c1OC	.	?	.	.	-15%	16µM*
COc1cc(/C=C(/C#N)C(=O)NCc2ccccc2)cc(OC)c1OC	-1	-15%	-1%	-10%	-1%	?
COc1ccc(C)cc1CN(C)C(=O)c1n[nH]c(=O)c2ccccc12	.	.	.	.	-2%	.
Cc1ccc(-c2cc(C(=O)Nc3nncs3)c3ccccc3n2)cc1	.	.	.	.	-15%	.
CN(C)C(=O)c1cc(Br)cn2ccnc12	.	.	.	.	-5%[176 µM]	.
COc1ccc2cc(CCNC(=O)c3cccc([N+](=O)[O-])c3)c(=O)[nH]c2c1	0	23µM*	6%	0%	-21%	?
Cc1ccc(F)cc1S(=O)(=O)NCc1nc(N2CCCC2)c2cccc(C)c2n1	.	?	.	.	-2%	23µM*
CNC(=O)c1cc(=O)n(CC(=O)Nc2cccc(C)c2)c2ccccc12	.	.	.	.	-12%	.
COc1ccc(-c2oc3ccccc3c(=O)c2OC(C)=O)cc1	19	23µM*	?	?	?	16µM*
Cc1cccc(C)c1NC(=O)c1sc(-n2nc(C)c(Cc3ccc4c(c3)OCO4)c2C)nc1C	.	-11%	.	.	-21%	-21%
